# An excerpt weighted towards active compounds, which were near 8% of everything screened.
# MARV entry inh: Marburg virus entry inhibition; Marburg virus pseudotyped entry inhibition, cell reporter; AID 540276; Potency, µM (highest dose often 37.8 µM), without a hit: at the top dose activity change, negative = inhibition, actives largely listed as inhibitors; actives 1.8% (n = 300,000); calls by dose curve; tested in HEK293 cells; further: potency means the concentration at half of the fitted maximal effect; on the % scale 0 is the no-effect control and ±100 the full control effect
# HCMV antiviral: blocks human cytomegalovirus replication | AID 1259415 | HFF cells, HCMV-luciferase reporter, 72 h; active compounds read low | activity change, negative = inhibition, % at 57.5 µM | actives 4.5% (n = 410,000); in the data active means activity change below about -60%; inconclusive means no clear call, values can overlap the other calls; inactive means above about -39%; further: on the % scale 0 is the no-effect control and ±100 the full control effect
#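 Luciferase read-out from HCMV-luciferase-infected HFFs (MOI 1 PFU/cell) 72 h post infection at 37C; compounds added after 16 h cell attachment; activity normalized between buffer-only basal and Salinomycin (10uM) inhibitor controls.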
# FMDV antiviral: antivirals against foot and mouth disease virus; Potency, µM (titrated, usually from 57.9 µM), for the others: at the top dose activity change, negative = inhibition, hits mostly inhibitors; actives 1.2% (n = 410,000); FMDV antiviral cell-based qHTS; calls by dose curve; tested in HEK293T cells; further: read-out not given here; potency means the concentration at half of the fitted maximal effect; on the % scale 0 is the no-effect control and ±100 the full control effect; nearly all actives have a fitted effect of over 45% in size
# HCV inhibitor: HCV inhibition | Huh7.5.1 HCVcc-Cre infection, luciferase reporter, 44 h | Potency, µM (doses to about 41.8 µM), without a hit: at the highest dose activity change, negative = inhibition, hits mostly inhibitors | actives 3.4% (n = 340,000) | AID 651820; active means well fitted inhibition curve with a large enough effect; inconclusive means small, poorly fitted or top-dose-only effect, or another doubt; inactive means no such curve, though single readings can be large or run the other way; further: potency means the concentration at half of the fitted maximal effect; on the % scale 0 is the no-effect control and ±100 the full control effect
#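 1,000 cells/well; 4 h culture; + compound; + HCVcc-Cre (~0.5 moi); 44 h; luciferase substrate, RT 15 min; read 15 sec.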
# SARS PLP yeast: inhibitors of SARS-CoV papain-like protease in yeast; S. cerevisiae expressing SARS-CoV PLpro, growth rescue; Potency, µM (top dose mostly 32.9 µM), inactives show top-dose activity, positive = growth rescue, usual class: activators; actives 0.19% (n = 330,000); AID 485353; calls by dose curve; further: potency means the concentration at half of the fitted maximal effect; 0% is about no effect; nearly all actives have a fitted effect of over 55% in size
# LASV entry inh: Lassa virus entry inhibition; Lassa virus pseudotype entry inhibition, cell reporter; Potency, µM (titrated, usually from 37.9 µM), for the others: at the top dose activity change, negative = inhibition, most hits filed as inhibitors; actives 1.2% (n = 300,000); calls by dose curve; tested in HEK293 cells; further: potency means the concentration at half of the fitted maximal effect; on the % scale 0 is the no-effect control and ±100 the full control effect; nearly all actives have a fitted effect of over 50% in size
# Active calls of the source: *; u = inconclusive; x = no result given; [ ] = dose if it differs, or a comment.
SMILES,MARV entry inh,HCMV antiviral,FMDV antiviral,HCV inhibitor,SARS PLP yeast,LASV entry inh
Cc1cc(Cl)ccc1OCC(=O)O[C@@H](C)C(=O)N(C)C,4%,x,x,x,x,x
CCCC(=O)n1nc(-c2ccco2)nc1NCc1ccccc1Cl,u,21,31%,x,x,14%[46.1 µM]
CCOC(=O)CN1C(=O)[C@]2(OCCC=C[C@@H]2C)c2c(Br)cccc21,-20%[14.2 µM],x,x,x,x,x
Cc1ccc(-c2nnc(SCC(=O)Nc3ccc4c(c3)oc3ccccc34)n2C)c(Cl)c1,-25%,-86*,-22%,u,8%,-20%
O=C(Nc1ccc(S(=O)(=O)N2CCCCC2)cc1)c1ccncc1,-25%,-32,-18%,-10%,-7%,-1%
O=C(Nc1ccc(Oc2cccnc2)nc1)c1ccc(C(F)(F)F)cc1,5.6µM*,-72*,u,2.2µM*,-3%,-13%[46.1 µM]
CCOC(=O)COc1ccc(S(=O)(=O)N2CCN(C(=O)OCC)CC2)cc1,-8%,17,-9%,12%,-15%,-2%
CC(C)(C)C(=O)Nc1ccc2nc(SCC(=O)N3CCc4ccccc43)sc2c1,u,-9,u,x,x,u
CC1(NC(=O)CC(c2ccccc2)(c2ccccc2)c2ccccc2)CCN(CCCc2ccccc2)C1=O (stereo not drawn),x,-10,0%,u,8%,x
Cc1ccc2c(c1)C(c1ccc(F)cc1)N(C(=O)c1ccc(OC(C)C)cc1)CC(=O)N2 (stereo not drawn),u,21,-13%,x,x,u
CCN(c1ccccc1)S(=O)(=O)c1ccc(C(=O)NCC(c2ccccc2OC)N2CCCC2)cc1 (stereo not drawn),u,-8,-16%,25µM*,x,u
CSc1cccc(NC(=S)N2CCC(c3ccccc3)C2)c1 (stereo not drawn),u,-82*,15%,-29%,-4%,u
Cc1ccc2cc(NC(=O)c3ccccc3C)ccc2n1,18%[46.1 µM],-100*,35%,-5%,-2%,-17%[46.1 µM]
CCn1cc(/C=C(\NC(=O)c2ccc(C)cc2)C(=O)NCCCn2ccnc2)c2ccccc21,u,0,23%,x,x,20%[46.1 µM]
O=C(COc1ccc(NC(=O)c2ccccc2)cc1)c1ccccc1,x,69,4%,-23%,-3%,x
Nc1nc(-c2ccccc2)nc2nonc12,x,-28,22%,x,x,x
CN(C)c1ccc(C(=S)NCc2ccco2)cc1,u,72,16µM*,3%,-4%,u
COc1cc(C(=O)NC(c2ccccc2Cl)c2cc(Cl)c3cccnc3c2O)cc(OC)c1OC (stereo not drawn),x,-79*,-11%,x,x,u
Cc1cc(C)c(S(=O)(=O)N2CCN(C(=O)CN3C(=O)NC4(CCCC4)C3=O)CC2)c(C)c1,23%,-68*,-24%,-21%,-8%,-3%
CCCCNS(=O)(=O)c1ccc2nc(SCC(=O)Nc3ccccc3Cl)[nH]c2c1,u,-82*,3%,13µM*,-8%,u
Cc1cc(C)n(CCC(=O)N/N=C/c2ccccc2O)n1,-18%,7,-7%,u,16%,u
Cc1c(C(N)=O)c(-c2ccccc2)nn1-c1ccccc1,24%,-13,-11%,-7%,10%,21%
c1ccc2c(c1)C1=NCCN1c1ccccc1-2,x,-103*,-18%,x,x,x
CC(C)(O)C1CC[C@@](C)([C@@H]2CC[C@]3(C)[C@H]2[C@H](O)CC2[C@@]4(C)CCC(O)C(C)(C)C4C(OC4OC(CO)C(O)C(O)C4O[C@@H]4OCC(O)C(O)C4O)C[C@]23C)O1 (stereo partly drawn),x,-5,-11%,10%,8%,x
Cc1nn(CC(=O)Nc2ccccn2)c(=O)c2ccccc12,-9%,-1,8%,10%,1%,0%
SMILES,MARV entry inh,HCMV antiviral,FMDV antiviral,HCV inhibitor,SARS PLP yeast,LASV entry inh
CCCC(c1nnnn1C1CCCCC1)N1C(=O)C(=O)c2ccccc21 (stereo not drawn),x,-17,x,x,x,x
CC(=O)/C(=N\Nc1ccccc1)Sc1cccc2cccnc12,-13%,10,-22%,u,0%,1%
COc1cccc(CN(C)CC(=O)Nc2cc(S(=O)(=O)N3CCCC3)ccc2Cl)c1OC,u,-33,u,2.8µM*,3%,u
COc1ccc(OC(C)C(=O)N(C)Cc2nc(-c3ccc(OC)cc3)no2)cc1 (stereo not drawn),-11%[46.1 µM],-65*,u,u,2%,-24%
S=C1NC[C@H](Cc2ccccc2)N1CC1CCN(CCCC2CCCCC2)CC1,x,-105*,x,x,x,x
Cc1ccc(NC(=O)Nc2cc3c(cc2N2CCCCC2)n(C)c(=O)n3C)cc1Cl,-18%[46.1 µM],-99*,u,x,x,u
COc1cccc2c(SCC(=O)N/N=C/c3ccc(O)cc3O)cc(C)nc12,u,59,u,u,u,u
CC(C)NC(=O)CSc1ncccc1-c1nc2ccccc2[nH]1,x,25,8%,6%,-11%,x
O=C(c1ccco1)N1CCN(C(=O)c2ccc(COc3ccc(Cl)cc3Cl)o2)CC1,u,38,u,u,x,13µM*
O=c1c2ccccc2nc(COc2ccccc2)n1/N=C/c1ccc(O)cc1O,x,-96*,-15%,u,u,x
C=CCNC(=O)CN1CCN(C(c2ccccc2)c2ccccc2)CC1,x,65,-15%,u,5%,x
CCN(C=NC1=NN(c2cccc(C(F)(F)F)c2)CC1)CC,u,-22,43%,11µM*,-19%,-2%
Cn1c(=O)[nH]c(=O)c2c1nc(Br)n2CCCSc1nc2ccccc2o1,8.2µM*,-61*,22µM*,u,u,-18%
CN(C)c1ccc(/C=N/NC(=O)c2ccc(Cl)cc2)cc1,-14%,u,x,-9%,3%,-26%
O=C(CSc1ncnc2c1nnn2Cc1ccccc1F)N1CCN(c2ccccc2)CC1,-8%,-16,35µM*,5%,-4%,u
O=C(Nc1cc(Sc2nc3ccccc3s2)cc([N+](=O)[O-])c1)c1ccccc1F,u,1,-11%,10µM*,u,u
COc1ccc(C(=O)c2ccc3oc(-c4ccc(OC)cc4)c(-c4ccc(O)cc4)c3c2)cc1,x,-64*,-6%,8.9µM*,-2%,x
CCOc1ccc(C(=O)NCCc2sc(-c3ccc(OC)c(OC)c3)nc2C)cc1,x,36,28%,x,x,u
Cc1nc(C)c(-c2ccc(SCC(=O)Nc3cccc(F)c3)nn2)s1,u,u,u,14µM*,-2%,u
O=C(CCS(=O)(=O)Cc1ccccc1)Nc1ncc([N+](=O)[O-])s1,u,-96*,42%,u,1%,8%[46.1 µM]

# Source: PubChem (National Center for Advancing Translational Sciences (NCATS))
